We go through 35 compounds from PubChem BioAssay.

The nature of the assay: S6 kinase pathway phospho-S6 level changes – cell-based, A549, cytoblot, luminescence, serum-stimulated, primary screen (AID 1158).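 Also: serum-stimulated A549 lung adenocarcinoma cells; signal is phosphorylated S6 detected by cytoblot immunostaining with HRP secondary.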 As to conditions: 5 h, higher = more signal.
On to `COC(=O)[C@@]1(Cc2ccc(F)cc2)[C@H]2c3cc(C(=O)N(C)C)n(CCF)c3C[C@H]2CN1C(=O)c1ccccc1`, for which the z-score was found to be 0.456.

In the case of `COC(=O)[C@@]1(Cc2ccccc2)[C@H]2c3cc(C(=O)N(C)C)n(Cc4ccc(Cl)c(C(F)(F)F)c4)c3C[C@H]2CN1C(=O)c1ccccc1`, the z-score is -0.114.

On to `COc1ccc(NN2C(C(O)c3ccc(F)cc3)C=CC3C(=O)N(C4CCCCC4)C(=O)C32)cc1` (stereo not given), for which the z-score is -0.54.

In turn, `[N-]=[N+]=NCc1ccccc1C[C@@]1(C(N)=O)N=C(c2ccc(OCCCO)cc2)O[C@@H]1c1ccccc1N=[N+]=[N-]` displayed a z-score of -0.441.

Turning to `O=C1O[C@H](c2ccccc2)[C@H](c2ccccc2)N2[C@H]1[C@@H](C(=O)Nc1nc3ccccc3s1)[C@]1(C(=O)Nc3ccccc31)[C@H]2c1ccccc1OCCO`, the z-score is 0.354.

Take `CC(C)c1ccc(NN2C(C(O)C(C)c3ccccc3)C=CC3C(=O)N(c4ccccc4)C(=O)C32)cc1` (stereo not given): the z-score was -1.44.

Consider `COCCCNC(=O)[C@]1(Cc2ccccc2N=[N+]=[N-])N=C(c2ccc(OCCCO)cc2)O[C@@H]1c1ccccc1`, for which the z-score stood at 0.008.

`COC(=O)[C@@]1(Cc2ccc(OC)cc2)[C@H]2c3cc(C(=O)N(C)C)n(Cc4c(CO)[nH]cc(C)c4=O)c3C[C@H]2CN1C(=O)c1ccccc1` registered a z-score of -0.507.

`COC(=O)C(CC#Cc1ccc2c(c1)[C@]1(C(=O)N2)[C@H](c2ccc(OCCO)cc2)N2[C@H](c3ccccc3)[C@H](c3ccccc3)OC(=O)[C@H]2[C@@H]1C(N)=O)C(=O)OC` came in with a z-score of -0.359.

`O=C1N(Cc2ccccc2)Cc2ccccc2C[C@@]12COC(c1ccc(OCCCO)cc1)=N2` displayed a z-score of -0.087.

Compound `COCCCNC(=O)[C@@]1(c2ccc([N+](=O)[O-])cc2)CC(=O)N(C2CCCCC2)[C@@H]1c1ccc(CO)cc1I` returned a z-score of 0.107.

Regarding `CO[C@H]1O[C@H](CO)[C@@H](OC(=O)Nc2ccccc2)[C@@H]2OC(=O)[C@@H](Cc3ccccc3)C/C=C/C[C@H](Cc3ccccc3)C(=O)O[C@@H]12`, the z-score was -0.0813.

The compound `O=C1O[C@@H](c2ccccc2)[C@@H](c2ccccc2)N2[C@@H](c3ccc(OCCO)cc3)[C@]3(C(=O)Nc4ccc(C#CC5=CCCCC5)cc43)[C@@H](C(=O)Nc3nc4ccccc4s3)[C@H]12` yielded a z-score of -0.579.

The compound `COCCOC(=O)N1C(=O)[C@@]2(c3cc(C#CC4(O)CCCCCC4)ccc31)[C@H](C(N)=O)[C@H]1C(=O)O[C@H](c3ccccc3)[C@H](c3ccccc3)N1[C@@H]2c1ccc(OCCO)cc1` came in with a z-score of 0.0826.

Turning to `COC(=O)C(CC#Cc1ccc2c(c1)[C@]1(C(=O)N2)[C@H](C(N)=O)[C@H]2C(=O)O[C@H](c3ccccc3)[C@H](c3ccccc3)N2[C@@H]1c1ccccc1OCCO)C(=O)OC`, the z-score was -0.127.

As to `Cc1ccc(S[C@]2(C(=O)NCC(C)C)CC(=O)N(C(C)C)[C@@H]2c2ccc(CO)cc2I)cc1`, the z-score came out at 0.363.

In the case of `CN1C2C=C(c3ccc(CO)cc3)C(C3C(=O)N(C(N)=O)C(=O)C32)C1C1CC1` (stereo not given), the z-score is -0.0656.

In the case of `[N-]=[N+]=NCc1ccccc1[C@H]1OC(c2ccc(OCCCO)cc2)=N[C@@]1(CCS(=O)(=O)c1ccccc1)C(=O)O`, the z-score was -0.497.

With `COC(=O)[C@@]1(Cc2ccc(F)cc2)[C@H]2c3cc(C(=O)N4CCCC4)n(Cc4ccc(OC(F)(F)F)cc4)c3C[C@H]2CN1C(=O)c1ccccc1`, the z-score was 0.0769.

`C[N+](C)(C)CCCC[C@@H]1NC(=O)[C@H]2C[C@@H](C(=O)O)[C@@H](c3ccc(O)cc3)N2C1=O` had a z-score of 1.2.

For `CN1C(=O)C2CC=C(C3=CCO[C@@H]3[C@H]3CCCN3S(=O)(=O)c3ccccc3[N+](=O)[O-])CC2C1=O` (stereo not given in full), the z-score is -0.307.

In turn, `COC(=O)[C@@]1(Cc2ccc(F)cc2)[C@H]2c3cc(C(=O)N4CCCC4)n(Cc4ccc(C(F)(F)F)nc4)c3C[C@H]2CN1C(=O)c1ccccc1` registered a z-score of -0.186.

For the compound `C=C(CCCC)/C(=C/C[C@@H](OC(C)=O)c1cccc(OCCO)c1)c1cc(C(=O)OC)ccc1OC`, the z-score is 0.0322.

Compound `O=C/C=C/c1ccc(-c2ccccc2)cc1` returned a z-score of 1.04.

In turn, `O=C1O[C@H](c2ccccc2)[C@H](c2ccccc2)N2[C@H]1[C@@H](C(=O)N1CCCCCCC1)[C@]1(C(=O)Nc3ccc(C#CCCO)cc31)[C@H]2c1ccc(O)cc1` displayed a z-score of 0.0374.

The compound `C=CCNC(=O)[C@H]1[C@@H]2C(=O)O[C@@H](c3ccccc3)[C@@H](c3ccccc3)N2[C@@H](c2ccc(O)cc2)[C@]12C(=O)Nc1ccc(C#CCC(C(=O)OC)C(=O)OC)cc12` yielded a z-score of 0.0591.

`C[C@]1(C(=O)O)c2ccccc2C(=O)N(Cc2cc(C(F)(F)F)cc(C(F)(F)F)c2)[C@H]1c1ccc(CO)cc1` had a z-score of -0.0892.

On to `C=CCOC(=O)[C@H]1[C@@H]2C(=O)O[C@@H](c3ccccc3)[C@@H](c3ccccc3)N2[C@@H](c2ccc(OCCOC(=O)[C@H]3C[C@H]4C(=O)NCC(=O)N4[C@H]3c3ccc(O)cc3)cc2)[C@]12C(=O)Nc1ccccc12`, for which the z-score was -0.295.

Compound `COc1ccc([Si](C)(C)[C@H]2[C@H](CC(=O)N3CCC[C@H]3CO)O[C@@]3(C(=O)N(Cc4cccc(N5CCCCC5=O)c4)c4ccccc43)[C@@H]2C)cc1` had a z-score of -0.438.

As for `C=CCNC(=O)[C@H]1[C@@H]2C(=O)O[C@@H](c3ccccc3)[C@@H](c3ccccc3)N2[C@@H](c2ccc(O)cc2)[C@]12C(=O)N(C(=O)OCCOC)c1ccc(C#Cc3ccc(OC)cc3)cc12`, the z-score was -0.376.

As for `O=C(CS)NCCCCCCNC(=O)[C@H]1C[C@H]2C(=O)NCC(=O)N2[C@H]1c1cccc(OCCO)c1`, the z-score was found to be 0.21.

For the compound `COc1cc(Cc2cc3c(c(-c4ccccc4)n2)[Si](C(C)C)(C(C)C)OC3)cc(OC)c1OC`, the z-score is 0.159.

As for `Cc1c(NC(=O)/C(C#N)=C/C=C/c2ccc([N+](=O)[O-])cc2)c(=O)n(-c2ccccc2)n1C`, the z-score was -0.279.

`CCOC(=O)C[C@H]1[C@H](OC(=O)c2ccccc2-c2ccccc2)[C@@H](NC(=O)CC(C)C)c2cc(OCCCO)ccc2N1C(=O)c1ccccc1` had a z-score of 1.47.

Regarding `COCCOC(=O)N1C(=O)[C@@]2(c3cc(C#CCNC(N)=O)ccc31)[C@H](c1ccc(O)cc1)N1[C@H](c3ccccc3)[C@H](c3ccccc3)OC(=O)[C@H]1[C@@H]2C(=O)N1CCc2cc(OC)c(OC)cc2C1`, the z-score is -0.0879.
